The structures appear in SMILES notation.

The target in this assay is AMP-activated protein kinase, AMPK (Homo sapiens) (UniProt P54646+O43741+P54619+Q9UGJ0+Q9Y478+Q13131+Q9UGI9). Put plainly: AMP-dependent Kinase enzyme assay. An in vitro enzyme assay that detects ADP turnover that is directly proportional to AMPK activity. This uses naive AMPK that is activated during the assay with MK-8722. Set-up: scale not given: direction of the effect not stated beside the values. It counts as functional. To be noted: 30 µM.
Regarding `CCCc1nnc(N2CCC(N3CCN(CCO)CC3)CC2)o1`, the Percent Effect was -0.32%.

As to `CSC1(CNC(=O)N(C)Cc2sccc2C)CCOCC1`, the Percent Effect is -7.94%. The result for `CN1CC(c2n[nH]c(=O)n2-c2cccc(Cl)c2)CC1=O` (stereo not given) reads -12.1%; that for `CC(C)c1noc(OCC(=O)N2CCCCC2C)n1` (stereo not given), -1.04%; that for `Cn1c(CO)nnc1SCc1c(F)cccc1Br`, 2.62%. The result for `COCCN(C)C[C@@H]1CN(c2nc(C)cc(C)n2)C[C@@H]1CO` reads 2.16%; that for `Cn1cccc1C(=O)NCc1ccnc(C2CCCOC2)n1` (stereo not given), 6.83%. Consider `O=C(C1CCCN(c2nc3ccccc3cc2CO)C1)N1CCCC1` (stereo not given), for which the Percent Effect was 9.42%. With `N#Cc1cccnc1N1CCC(Nc2ccccc2)C1` (stereo not given) the figure was 4.61%. The result for `Cc1c(C(=O)N(C)c2ccccc2)cccc1N(C)S(C)(=O)=O` reads 12%.

Regarding `CCOCC(=O)N1CCC(C)(c2nccs2)CC1`, the Percent Effect was found to be 6.62%. Turning to `CC(C)(C)OC(=O)N(CCNS(=O)(=O)N1CCOCC1)C1CC1`, the Percent Effect worked out at 8.24%. With `CC(C)(C(=O)N[C@@H]1CCC[C@@H](O)[C@@H]1O)c1cccc(F)c1` the figure was 15.9%; with `O=S(=O)(NCCCn1cncn1)c1ccc2c(c1)CCC2`, 8.86%; with `Nc1cc(N2CCC(c3cc(Cc4ccccc4)n[nH]3)CC2)ccn1`, -5.64%. The result for `Cc1nccn1CCN(C)C(=O)c1cn(-c2ccccc2)nn1` reads -5.19%. With `CN(CCc1ccncc1)Cc1c(C2CCCC2)[nH]c2ncccc12` the figure was 9.38%; with `CCNC(=O)C1CCN(Cc2ccc(C(=O)Nc3nnc(C)s3)cc2)C1` (stereo not given), -2.87%. As to `CC(C)Cn1ccnc1CNC(=O)N1CCCC1CN1CCOCC1` (stereo not given), the Percent Effect is -4.29%. The result for `O=C(Cc1c(F)cccc1Cl)Nc1cc(N2CCCC2)ncn1` reads 4.4%; that for `CN1CCC(N(Cc2ccncc2)C(=O)COCC2CCCCO2)CC1` (stereo not given), 1.82%. With `Cc1noc(CCCc2nc(C3CCOC3)no2)n1` (stereo not given) the figure was 10.8%; with `CSCC(=O)N(C)Cc1noc(-c2ccccc2)n1`, 6.32%.

In the case of `CN(C)c1ccc(C(=O)Nc2ccn(Cc3ccccn3)n2)cn1`, the Percent Effect turned out to be 18.9%. With `COc1ccccc1OC1CCN(C(=O)c2cnc(C)s2)CC1` the figure was 3.19%; with `COc1c(C)cnc(CN2CCn3c(nnc3C3CC3)C2)c1C`, 8.46%; with `CCOc1ccc(C(=O)NC2CCN(c3ncccn3)CC2)cc1C`, 0.756%. The result for `O=C(NCCn1ccnc1-c1cc2n(n1)CCCNC2)c1ccncc1` reads 0.773%.

Regarding `Cc1nnc(-c2cccc(C#N)c2)n1C1CCN(C(C)C)C1=O` (stereo not given), the Percent Effect came out at 7.44%. With `O=S(=O)(c1cc(F)ccc1N1CC(n2cccn2)C1)C(F)(F)F` the figure was 26.5%; with `NC(=O)C1CCN(c2ccc(C(=O)N3CCc4ccccc43)cn2)C1` (stereo not given), 6.03%. As for `N[C@H]1CN(C(=O)c2ccc3[nH]c(CO)nc3c2)C[C@@H]1c1ccccc1`, the Percent Effect stood at 3.57%. For `Cc1ccc(CN2CCS(=O)(=O)C(C)(C)C2)cc1C`, the Percent Effect is -0.279%. With `CSCC(C)(O)CNS(=O)(=O)c1cccc(C)c1` (stereo not given), the Percent Effect was -0.713%. The result for `Cc1nc(CNC(=O)c2cc(COc3ccccc3)[nH]n2)n[nH]1` reads 7.31%; that for `NC(=O)CNC(=O)c1cc(Cn2cnc3ccccc32)[nH]n1`, -3.37%; that for `CCc1noc(C)c1C(=O)N1CCC2(CCCN(CC(C)(C)C)C2=O)C1` (stereo not given), 7.67%.

Take `CC1CCC(O)(CSc2nnnn2C2CC2)CC1` (stereo not given): the Percent Effect amounted to 6.07%. The result for `CN(C)c1nc(CNC(=O)Nc2cccc([S+](C)[O-])c2)cs1` (stereo not given) reads 5.35%; that for `CC(=O)Nc1ccc(CNC(=O)CNCc2nnc(C)o2)cc1`, -8.94%.

These data come from ChEMBL document CHEMBL3988442, “University of Dundee, Small-Polar-MMV Screening Library” (2021).
